For five sequences, binding signal results are on record in article PMC11006913.

Where a chain is given by its changes, count along the chain named.

Common to all, as to experiment: PBM; 200 nM protein, PBS
What all share (conditions): dsDNA, one strand shown

Test [1] has as its target HOXB4 (Homo sapiens, UniProt P17483 148-234).
Test [2] addresses T1, VENTX (Homo sapiens, UniProt O95231 78-163, R121Q).
T1 sequence: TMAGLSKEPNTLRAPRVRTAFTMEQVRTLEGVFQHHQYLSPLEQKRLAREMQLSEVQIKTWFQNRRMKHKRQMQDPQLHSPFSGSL

The target of another test is ALX4 (Homo sapiens, UniProt Q9H161 200-286).
In test [3] the target is T2, PAX4 (Homo sapiens, UniProt O43316 9-242, R200K).
T2 sequence: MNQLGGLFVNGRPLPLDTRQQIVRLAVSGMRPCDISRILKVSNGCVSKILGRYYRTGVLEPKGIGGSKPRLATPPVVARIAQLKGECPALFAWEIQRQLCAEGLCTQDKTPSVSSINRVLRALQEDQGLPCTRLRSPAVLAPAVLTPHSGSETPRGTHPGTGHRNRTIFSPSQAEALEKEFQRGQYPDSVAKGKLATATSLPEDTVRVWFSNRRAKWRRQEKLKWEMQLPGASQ

Test [4] deals with PRRX1 (Homo sapiens, UniProt P54821 80-166, F113S).
The target in test [5] is T3, VENTX (Homo sapiens, UniProt O95231 78-163, Y115F).
T3 sequence: T1 sequence with Y38F, Q44R

Test [6] addresses T4, PAX4 (Homo sapiens, UniProt O43316 9-242).
T4 sequence: T2 sequence with K192R

Test [7] deals with HOXA2 (Homo sapiens, UniProt O43364 129-215, R185T).
The target of test [8] is HOXA4 (Homo sapiens, UniProt Q00056 201-287, R217L).
The target in test [9] is HOXB4 (Homo sapiens, UniProt P17483 148-234, V174I).
Test [10] deals with T5, PAX4 (Homo sapiens, UniProt O43316 9-242, R200Q).
T5 sequence: T2 sequence with K192Q

Test [11] deals with HOXA2 (Homo sapiens, UniProt O43364 129-215, R185K).
The target in test [12] is T6, PAX4 (Homo sapiens, UniProt O43316 9-242, F177V).
T6 sequence: T2 sequence with F169V, K192R

Test [13] deals with MSX2 (Homo sapiens, UniProt P35548 130-214).
In test [14] the target is T7, PAX4 (Homo sapiens, UniProt O43316 9-242, F177Y).
T7 sequence: T2 sequence with F169Y, K192R

Test [15] has as its target MSX2 (Homo sapiens, UniProt P35548 130-214, F161Y).
Test [16] deals with VAX1 (Homo sapiens, UniProt Q5SQQ9 86-172, T142I).
In test [17] the target is HOXA4 (Homo sapiens, UniProt Q00056 201-287, W262F).
Test [18] addresses PRRX1 (Homo sapiens, UniProt P54821 80-166).
For test [19], the target named is VAX1 (Homo sapiens, UniProt Q5SQQ9 86-172, K157R).
Chain of VAX1 (Homo sapiens, UniProt Q5SQQ9 86-172, K157R) (Q5SQQ9 86-172 K157R): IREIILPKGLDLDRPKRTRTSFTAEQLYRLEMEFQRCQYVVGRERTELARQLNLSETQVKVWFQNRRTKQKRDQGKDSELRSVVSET

Chain of HOXB4 (Homo sapiens, UniProt P17483 148-234, V174I) (P17483 148-234 V174I): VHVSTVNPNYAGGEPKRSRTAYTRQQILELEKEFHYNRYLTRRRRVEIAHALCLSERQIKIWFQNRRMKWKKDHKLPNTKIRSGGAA
Chain of HOXA4 (Homo sapiens, UniProt Q00056 201-287, R217L) (Q00056 201-287 R217L): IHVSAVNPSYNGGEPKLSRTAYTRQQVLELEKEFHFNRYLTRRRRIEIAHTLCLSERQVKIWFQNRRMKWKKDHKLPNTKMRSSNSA
Chain of PRRX1 (Homo sapiens, UniProt P54821 80-166) (P54821 80-166): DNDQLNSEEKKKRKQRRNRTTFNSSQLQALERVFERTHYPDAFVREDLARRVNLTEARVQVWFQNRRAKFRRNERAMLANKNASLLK
Chain of HOXA4 (Homo sapiens, UniProt Q00056 201-287, W262F) (Q00056 201-287 W262F): as the sequence (Q00056 201-287 R217L) above, with L17R, W62F counted along it
Chain of HOXA2 (Homo sapiens, UniProt O43364 129-215, R185T) (O43364 129-215 R185T): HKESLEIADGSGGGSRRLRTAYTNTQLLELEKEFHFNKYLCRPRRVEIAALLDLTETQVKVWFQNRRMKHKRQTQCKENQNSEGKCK
Chain of VAX1 (Homo sapiens, UniProt Q5SQQ9 86-172, T142I) (Q5SQQ9 86-172 T142I): as the sequence (Q5SQQ9 86-172 K157R) above, with T57I, R72K counted along it
Chain of PRRX1 (Homo sapiens, UniProt P54821 80-166, F113S) (P54821 80-166 F113S): as the sequence (P54821 80-166) above, with F34S counted along it
Chain of HOXB4 (Homo sapiens, UniProt P17483 148-234) (P17483 148-234): as the sequence (P17483 148-234 V174I) above, with I27V counted along it
Chain of MSX2 (Homo sapiens, UniProt P35548 130-214, F161Y) (P35548 130-214 F161Y): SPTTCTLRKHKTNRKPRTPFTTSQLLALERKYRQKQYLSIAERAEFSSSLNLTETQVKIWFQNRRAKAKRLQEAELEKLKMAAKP
Chain of ALX4 (Q9H161 200-286): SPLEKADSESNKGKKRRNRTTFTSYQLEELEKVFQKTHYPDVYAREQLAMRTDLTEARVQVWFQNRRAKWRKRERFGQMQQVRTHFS
Chain of MSX2 (Homo sapiens, UniProt P35548 130-214) (P35548 130-214): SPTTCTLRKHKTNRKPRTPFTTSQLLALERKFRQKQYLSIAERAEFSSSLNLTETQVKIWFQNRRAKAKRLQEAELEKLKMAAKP
Chain of HOXA2 (Homo sapiens, UniProt O43364 129-215, R185K) (O43364 129-215 R185K): as the sequence (O43364 129-215 R185T) above, with T57K counted along it

Turning to ATCAATTA, the binding signal is 13.4 upbm affinity estimate (log intensity, higher = more binding, comparable within an allelic series) in the test with HOXB4 [1]; 12.3 upbm affinity estimate (log intensity, higher = more binding, comparable within an allelic series) with VENTX [2]; 14.2 upbm affinity estimate (log intensity, higher = more binding, comparable within an allelic series) with ALX4; 11.8 upbm affinity estimate (log intensity, higher = more binding, comparable within an allelic series) with PAX4 [3]; 11.4 upbm affinity estimate (log intensity, higher = more binding, comparable within an allelic series) with PRRX1 [4]; 11.8 upbm affinity estimate (log intensity, higher = more binding, comparable within an allelic series) in the test with VENTX [5]. The binding signal with PAX4 [6] is 12.4 upbm affinity estimate (log intensity, higher = more binding, comparable within an allelic series); in the test with HOXA2 [7], 13.3 upbm affinity estimate (log intensity, higher = more binding, comparable within an allelic series); with HOXA4 [8], 12.6 upbm affinity estimate (log intensity, higher = more binding, comparable within an allelic series); with HOXB4 [9], 14.1 upbm affinity estimate (log intensity, higher = more binding, comparable within an allelic series); in the test with PAX4 [10], 12.2 upbm affinity estimate (log intensity, higher = more binding, comparable within an allelic series); with HOXA2 [11], 13.6 upbm affinity estimate (log intensity, higher = more binding, comparable within an allelic series). Moreover, the binding signal in the test with PAX4 [12] was 10.7 upbm affinity estimate (log intensity, higher = more binding, comparable within an allelic series); in the test with MSX2 [13], 14 upbm affinity estimate (log intensity, higher = more binding, comparable within an allelic series); with PAX4 [14], 11.2 upbm affinity estimate (log intensity, higher = more binding, comparable within an allelic series); with MSX2 [15] it was 13.7 upbm affinity estimate (log intensity, higher = more binding, comparable within an allelic series); in the test with VAX1 [16], 12.9 upbm affinity estimate (log intensity, higher = more binding, comparable within an allelic series); in the test with HOXA4 [17] it was 11.9 upbm affinity estimate (log intensity, higher = more binding, comparable within an allelic series). In addition, the binding signal with PRRX1 [18] was 13.6 upbm affinity estimate (log intensity, higher = more binding, comparable within an allelic series); with VAX1 [19], 13.1 upbm affinity estimate (log intensity, higher = more binding, comparable within an allelic series).

As for CAATTACC, the binding signal with HOXB4 [1] is 13 upbm affinity estimate (log intensity, higher = more binding, comparable within an allelic series); with VENTX [2], 11.7 upbm affinity estimate (log intensity, higher = more binding, comparable within an allelic series); with ALX4 it was 13.9 upbm affinity estimate (log intensity, higher = more binding, comparable within an allelic series); with PRRX1 [4], 10.9 upbm affinity estimate (log intensity, higher = more binding, comparable within an allelic series); with VENTX [5], 11.5 upbm affinity estimate (log intensity, higher = more binding, comparable within an allelic series); with HOXA2 [7], 12.6 upbm affinity estimate (log intensity, higher = more binding, comparable within an allelic series). Further, the binding signal in the test with HOXA4 [8] is 11.9 upbm affinity estimate (log intensity, higher = more binding, comparable within an allelic series); with HOXB4 [9] it was 13.7 upbm affinity estimate (log intensity, higher = more binding, comparable within an allelic series); in the test with HOXA2 [11], 13.1 upbm affinity estimate (log intensity, higher = more binding, comparable within an allelic series); with MSX2 [13], 13.8 upbm affinity estimate (log intensity, higher = more binding, comparable within an allelic series); with MSX2 [15], 13.5 upbm affinity estimate (log intensity, higher = more binding, comparable within an allelic series); with VAX1 [16], 12.5 upbm affinity estimate (log intensity, higher = more binding, comparable within an allelic series). In addition, the binding signal is 13.3 upbm affinity estimate (log intensity, higher = more binding, comparable within an allelic series) with PRRX1 [18] and 12.5 upbm affinity estimate (log intensity, higher = more binding, comparable within an allelic series) in the test with VAX1 [19].

With ATAATTGA, the binding signal was 13 upbm affinity estimate (log intensity, higher = more binding, comparable within an allelic series) in the test with HOXB4 [1]; 14 upbm affinity estimate (log intensity, higher = more binding, comparable within an allelic series) with ALX4; 11.5 upbm affinity estimate (log intensity, higher = more binding, comparable within an allelic series) in the test with PRRX1 [4]; 12 upbm affinity estimate (log intensity, higher = more binding, comparable within an allelic series) in the test with HOXA4 [8]; 13.7 upbm affinity estimate (log intensity, higher = more binding, comparable within an allelic series) with HOXB4 [9]; 11.9 upbm affinity estimate (log intensity, higher = more binding, comparable within an allelic series) with PAX4 [10]. Besides, the binding signal in the test with MSX2 [13] was 13.8 upbm affinity estimate (log intensity, higher = more binding, comparable within an allelic series); with PAX4 [14], 11 upbm affinity estimate (log intensity, higher = more binding, comparable within an allelic series); with MSX2 [15] it was 13.5 upbm affinity estimate (log intensity, higher = more binding, comparable within an allelic series); with HOXA4 [17], 11.3 upbm affinity estimate (log intensity, higher = more binding, comparable within an allelic series); with PRRX1 [18] it was 13.5 upbm affinity estimate (log intensity, higher = more binding, comparable within an allelic series).

For CCTAATTA, the binding signal in the test with HOXB4 [1] is 13.5 upbm affinity estimate (log intensity, higher = more binding, comparable within an allelic series); in the test with VENTX [2] it was 12.6 upbm affinity estimate (log intensity, higher = more binding, comparable within an allelic series); with ALX4, 14.5 upbm affinity estimate (log intensity, higher = more binding, comparable within an allelic series); with PAX4 [3] it was 12.1 upbm affinity estimate (log intensity, higher = more binding, comparable within an allelic series); with PRRX1 [4], 11.6 upbm affinity estimate (log intensity, higher = more binding, comparable within an allelic series); with VENTX [5] it was 12.4 upbm affinity estimate (log intensity, higher = more binding, comparable within an allelic series). Besides, the binding signal in the test with PAX4 [6] was 12.6 upbm affinity estimate (log intensity, higher = more binding, comparable within an allelic series); with HOXA2 [7], 14 upbm affinity estimate (log intensity, higher = more binding, comparable within an allelic series); in the test with HOXA4 [8], 12.6 upbm affinity estimate (log intensity, higher = more binding, comparable within an allelic series); with HOXB4 [9] it was 14.2 upbm affinity estimate (log intensity, higher = more binding, comparable within an allelic series); with PAX4 [10] it was 12.5 upbm affinity estimate (log intensity, higher = more binding, comparable within an allelic series); in the test with HOXA2 [11], 13.8 upbm affinity estimate (log intensity, higher = more binding, comparable within an allelic series). The binding signal with PAX4 [12] is 10.8 upbm affinity estimate (log intensity, higher = more binding, comparable within an allelic series); with MSX2 [13] it was 14.1 upbm affinity estimate (log intensity, higher = more binding, comparable within an allelic series); with PAX4 [14], 11.3 upbm affinity estimate (log intensity, higher = more binding, comparable within an allelic series); with MSX2 [15], 13.7 upbm affinity estimate (log intensity, higher = more binding, comparable within an allelic series); with VAX1 [16], 13.9 upbm affinity estimate (log intensity, higher = more binding, comparable within an allelic series); with HOXA4 [17], 12.3 upbm affinity estimate (log intensity, higher = more binding, comparable within an allelic series). Besides, the binding signal with PRRX1 [18] is 13.6 upbm affinity estimate (log intensity, higher = more binding, comparable within an allelic series); with VAX1 [19], 14.1 upbm affinity estimate (log intensity, higher = more binding, comparable within an allelic series).

With ACTAATTA, the binding signal with HOXB4 [1] is 13.5 upbm affinity estimate (log intensity, higher = more binding, comparable within an allelic series); in the test with VENTX [2], 12.8 upbm affinity estimate (log intensity, higher = more binding, comparable within an allelic series); in the test with ALX4, 14.4 upbm affinity estimate (log intensity, higher = more binding, comparable within an allelic series); in the test with PAX4 [3], 12.2 upbm affinity estimate (log intensity, higher = more binding, comparable within an allelic series); with PRRX1 [4], 12 upbm affinity estimate (log intensity, higher = more binding, comparable within an allelic series); in the test with VENTX [5] it was 12.6 upbm affinity estimate (log intensity, higher = more binding, comparable within an allelic series). The binding signal is 12.7 upbm affinity estimate (log intensity, higher = more binding, comparable within an allelic series) with PAX4 [6]; 14 upbm affinity estimate (log intensity, higher = more binding, comparable within an allelic series) with HOXA2 [7]; 12.9 upbm affinity estimate (log intensity, higher = more binding, comparable within an allelic series) with HOXA4 [8]; 14.2 upbm affinity estimate (log intensity, higher = more binding, comparable within an allelic series) with HOXB4 [9]; 12.7 upbm affinity estimate (log intensity, higher = more binding, comparable within an allelic series) with PAX4 [10]; 13.8 upbm affinity estimate (log intensity, higher = more binding, comparable within an allelic series) in the test with HOXA2 [11]. Also, the binding signal with PAX4 [12] was 10.8 upbm affinity estimate (log intensity, higher = more binding, comparable within an allelic series); with MSX2 [13] it was 14.1 upbm affinity estimate (log intensity, higher = more binding, comparable within an allelic series); with PAX4 [14], 11.4 upbm affinity estimate (log intensity, higher = more binding, comparable within an allelic series); in the test with MSX2 [15] it was 13.8 upbm affinity estimate (log intensity, higher = more binding, comparable within an allelic series); with VAX1 [16] it was 14.1 upbm affinity estimate (log intensity, higher = more binding, comparable within an allelic series); with HOXA4 [17], 12.8 upbm affinity estimate (log intensity, higher = more binding, comparable within an allelic series). In addition, the binding signal was 13.7 upbm affinity estimate (log intensity, higher = more binding, comparable within an allelic series) with PRRX1 [18] and 14.2 upbm affinity estimate (log intensity, higher = more binding, comparable within an allelic series) in the test with VAX1 [19].
